In all, about 33,000 sequences were measured (“E-score (-0.5 to 0.5)”: median about -0.012, highest 2% from about 0.27 on). Shown is part of a subset that was picked to be rich in the highest values.
target: T1, Vhr1 (UniProt P40522); test: PBM E-score (8-mer binding enrichment) (E-score (-0.5 to 0.5)); higher = stronger / more preferred TF binding; conditions: protein concentration: 200 nM; construct: GST-full length
T1 sequence: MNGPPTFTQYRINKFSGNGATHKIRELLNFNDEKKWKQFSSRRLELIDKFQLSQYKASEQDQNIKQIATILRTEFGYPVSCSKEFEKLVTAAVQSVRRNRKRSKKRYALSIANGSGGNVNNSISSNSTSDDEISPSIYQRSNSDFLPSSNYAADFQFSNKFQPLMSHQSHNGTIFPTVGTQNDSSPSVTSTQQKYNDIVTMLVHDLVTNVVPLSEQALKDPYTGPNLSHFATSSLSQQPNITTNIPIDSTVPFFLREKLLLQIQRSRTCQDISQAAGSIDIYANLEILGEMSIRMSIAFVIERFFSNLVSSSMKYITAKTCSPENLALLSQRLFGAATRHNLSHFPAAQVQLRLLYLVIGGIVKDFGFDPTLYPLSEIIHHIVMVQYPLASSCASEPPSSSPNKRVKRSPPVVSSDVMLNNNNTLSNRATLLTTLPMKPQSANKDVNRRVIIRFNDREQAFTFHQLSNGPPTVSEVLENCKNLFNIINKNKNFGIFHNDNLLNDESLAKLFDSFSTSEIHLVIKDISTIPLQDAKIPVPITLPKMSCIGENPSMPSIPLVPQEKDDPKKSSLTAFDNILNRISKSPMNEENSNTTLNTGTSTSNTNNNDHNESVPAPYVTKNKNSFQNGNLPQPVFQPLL
Procedure: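 Universal 'all 10-mer' protein binding microarrays (Agilent AMADID 015681) probed with GST-tagged S. cerevisiae TFs (full-length or DBD) made by in vitro transcription/translation (PURExpress), about 100-200 nM. Bound TF was detected with fluorescent anti-GST. Each ungapped 8-mer (which stands for itself and its reverse complement) is scored by the PBM enrichment score (E-score), a modified Wilcoxon-Mann-Whitney statistic from -0.5 to +0.5, computed with the Universal PBM Analysis Suite. Scale: above 0.35 generally sequence-specific binding.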

| Sequence | PBM E-score |
| --- | --- |
| CATGAGTC | 0.477 |
| ACAGGAGG | -0.164 |
| ACGGAGTG | 0.00137 |
| AGATTGGA | -0.0483 |
| ATGCATGG | 0.28 |
| CGTCATCA | 0.0722 |
| AGGGTGGG | 0.282 |
| CATGGTAA | -0.0174 |
| AACGACTA | 0.0488 |
| AGTCGACT | 0.33 |
| GTCGTCTA | -0.0586 |
| TACCGCGA | 0.107 |
| TGACTAAA | 0.326 |
| AAGCTAGT | -0.0022 |
| AACAGACT | 0.0598 |
| GTAGTCCA | -0.0646 |
| AGTCACTA | 0.366 |
| GGAACCAA | 0.171 |
| GACTCATC | 0.452 |
| AACTCACG | 0.109 |
| CACGAATA | 0.066 |
| ACTGATTC | 0.283 |
| ATATATAT | 0.324 |
| GGTAGCGA | -0.0248 |
| ATGATTAA | 0.264 |

| Sequence | PBM E-score |
| --- | --- |
| CATCCATC | 0.0866 |
| AAAATCAT | 0.151 |
| CAGTCAAG | 0.0145 |
| TAAGTACA | -0.0281 |
| GAGCGAAA | 0.0518 |
| AGGACTCC | 0.129 |
| AGGAGGGC | -0.11 |
| CAAGTCAG | 0.208 |
| GAGGTGTA | -0.038 |
| CTATTGGA | -0.0419 |
| ACTACACG | 0.221 |
| AATCATTC | 0.251 |
| AGACCTCT | -0.143 |
| AACACACC | 0.27 |
| CTGATTTA | 0.00054 |
| AAAAGAGG | -0.134 |
| CTTTGGCC | -0.254 |
| CCGACTGA | -0.0635 |
| CCATCGAG | 0.0908 |
| ATTTGACA | -0.00873 |
| GCACTGCC | -0.039 |
| AGTCAACC | 0.373 |
| ACATAGAC | 0.0646 |
| GGATTCAA | -0.0312 |
| CTTAGTAA | -0.0159 |

| Sequence | PBM E-score |
| --- | --- |
| ATAGCTCA | 0.0225 |
| GCTTGCAC | -0.0624 |
| ATTAGTCG | 0.279 |
| CTTGAGGC | -0.174 |
| GTAATCAC | 0.198 |
| ATTATTGC | -0.0063 |
| ACTCGCCT | 0.0445 |
| ATCCACCA | 0.113 |
| CAACCATC | 0.0512 |
| ATCATATC | 0.3 |
| GCACCCAA | -0.0528 |
| CGTCCTAG | -0.181 |
| GGAAGTCA | 0.282 |
| AGTCGGCA | 0.282 |
| AAGCTGGC | -0.163 |
| CTACTATA | 0.168 |
| GGAATCAC | 0.388 |
| CCGTCACC | -0.114 |
| TAGTTAAA | 0.0419 |
| ATGGGCTG | 0.198 |
| CAGTCAGC | 0.232 |
| CCGCCCGG | 0.0777 |
| AGCACAGG | 0.00375 |
| GTAATGTA | -0.131 |
| GGTAATCA | 0.288 |

| Sequence | PBM E-score |
| --- | --- |
| CAGTCGGA | 0.0502 |
| AGACTCAG | 0.242 |
| CGCGAATC | 0.193 |
| ACGCGATG | 0.148 |
| GACTACTC | 0.31 |
| ACGATTAG | 0.045 |
| AGTGAGAC | 0.0195 |
| CACCAAGG | 0.0118 |
| CGTGAGTC | 0.428 |
| CCCAGGCA | 0.0398 |
| ACCACCCC | 0.112 |
| AAAGACGC | -0.154 |
| GAGTCGCA | 0.391 |
| CATGATGA | 0.254 |
| GAGTGTGA | 0.278 |
| GCCATGCC | 0.00234 |
| ATACTCAC | 0.17 |
| AAGTCATT | -0.0196 |
| GTCGCGAC | 0.379 |
| CCTGAATC | 0.0923 |
| CCGAATCC | 0.0952 |
| CGTTTCGC | -0.0307 |
| ACGGACTC | -0.0189 |
| AGGGTCAC | -0.0656 |
| GCGAAGAA | -0.191 |

| Sequence | PBM E-score |
| --- | --- |
| GTACTTCA | 0.114 |
| CAACATGA | 0.3 |
| AACGGTCC | -0.263 |
| CAACGCTA | -0.125 |
| ACCCATAC | 0.222 |
| CAGGAATG | 0.0121 |
| ACTCGCGC | 0.273 |
| CCGCAGTC | 0.274 |
| CGCGGTCC | -0.137 |
| ACTGACCA | -0.0638 |
| AGGAGTCG | 0.339 |
| ACTCTCAC | 0.115 |
| ACACACAC | 0.316 |
| CACTATGA | 0.173 |
| AGTAGTTC | 0.108 |
| TCATGCGA | 0.285 |
| ACTATCAT | 0.251 |
| AATCTAGA | -0.14 |
| ACGGCGAA | 0.0608 |
| ACTGGCTG | 0.0954 |
| CCGCCCCA | 0.349 |
| CCACACTC | -0.0226 |
| CATGTTGA | 0.278 |
| CCCCACCC | 0.36 |
| GATCCCTA | -0.0993 |

| Sequence | PBM E-score |
| --- | --- |
| ACAGGTTG | 0.0217 |
| CCCAACCA | 0.275 |
| ACCTCCTG | -0.139 |
| ACACTATA | 0.152 |
| GGATCAAC | -0.0769 |
| AGATTCCA | 0.00955 |
| AGTCGCTA | 0.174 |
| ATGCCAGG | 0.0307 |
| GTACCTAA | -0.0816 |
| GGCAAGAC | -0.138 |
| GTTAGTCA | 0.43 |
| TCCCGGGA | -0.0779 |
| AGTCAGGG | 0.356 |
| CATCTATA | 0.0881 |
| GTGGGGTA | 0.22 |
| ACGGGTGA | 0.117 |
| GCGAGTCC | 0.22 |
| GCCATGAC | 0.0961 |
| AGCTGACC | 0.116 |
| GCAATCGA | -0.0515 |
| CTGGACCC | -0.213 |
| ACTCTCAT | 0.027 |
| AGTCGACA | 0.197 |
| ATTTTGCC | -0.15 |
| GGACTCCC | 0.0918 |

| Sequence | PBM E-score |
| --- | --- |
| TACCAACA | 0.145 |
| TAACAGAA | -0.069 |
| CACTACAC | 0.163 |
| TCCCCCCA | -0.233 |
| AGTCGCCA | 0.233 |
| AGGAGTCC | 0.165 |
| GCAGCGAC | 0.167 |
| AAACACAT | 0.252 |
| ATTAGCAA | 0.124 |
| CTCACCCC | 0.318 |
| CTACATAC | 0.0864 |
| CGCGGGCA | 0.287 |
| GATATATA | 0.284 |
| GTCACTCA | 0.325 |
| CTCAATAC | 0.226 |
| CTCACACC | 0.0809 |
| TAATCAAA | 0.101 |
| ACCATGTC | 0.144 |
| CTCATCAG | 0.312 |
| CTGGTTCA | -0.0177 |
| ACGAATCC | 0.117 |
| AGCATCAG | 0.0568 |

From the supplement of paper PMC3334620
